B1: d6r1_design_ppi_463_dldesign_0_cycle0_af2pred (protein)
chain: GLIEELLAEARAEVEAEIAARREEARRLAAEGEESEDTEEKRARAEELLAEAAEREAQADSIAAQAAFRRAAELTRQLAAAA
B2: d6r1_design_ppi_377_dldesign_0_cycle1_af2pred (protein)
chain: MEDEELAEKIRERAKEAIAQIRASSPEQAALLAGTLVAEFGEWARSGTPEVAAVAHEEMNRVTGEAAKVIA
B3: d6r1_design_ppi_900_dldesign_0_cycle1_af2pred (protein)
chain: GEEAAREAEELERRAEELEELARRARELSAEELTEAALEAVRLANRAHALMTAGAPPEVAARLQEVAARALEAAERLSREAREKRA
B4: d6r1_design_ppi_785_dldesign_0_cycle1_af2pred (protein)
chain: AAAASAAQTATITRAAVASGNTFDAARAGAEMLHYQDPAVGEEVAKTVEEAKKLSPEEAKAAILAKFDAIAARYA
B5: d6r1_design_ppi_699_dldesign_0_cycle1_af2pred (protein)
chain: EEEAKEKIREAAKEAAAAAKAQDPAHAPLIEAAAKEIAEAAEKGLVEAQEKANALARAHPEAAQHFSLIFAFAAQAYAEAR
B6: d6r1_design_ppi_593_dldesign_0_cycle1_af2pred (protein)
chain: SKNVELAEKAQEVVKRAKEVGKLVPEKAEEIISTSNQALAYALNPHTVAKGEKLLEEATKLVEEAEKEAK
B7: d6r1_design_ppi_719_dldesign_0_cycle0_af2pred (protein)
chain: AAAAAAEAARQASAEKAKQLGLDLAEDARRLTEAGGSPAAVQAALNSAEAVARNLAAMGEVGKPFAEEVLKAAEEARKLAA
B8: d6r1_design_ppi_478_dldesign_0_cycle1_af2pred (protein)
chain: AAARAAAQQLLMEVAEELIKLGAKEAARLALRAIGLLLSDPAQGVAAAKEAAKKAKEEAPENGEELAKKLEEAAKLAAA
B9: d6r1_design_ppi_848_dldesign_0_cycle1_af2pred (protein)
chain: AAGEKALEILKKTAQALLKNAPLLTAEAAAKLAKVIIDAAWAAAKKIGPEAEKVAKEVKALAKEAVAAAAAAAKARAA
B10: d6r1_design_ppi_398_dldesign_0_cycle0_af2pred (protein)
chain: STAASLATGARVIANLFERAIEAAADPATRAEAEGLARSAAEIGALIGPELAAIAEAGLAAIGDLAAMRAELERVRALAAAA
B11: d6r1_design_ppi_761_dldesign_0_cycle0_af2pred (protein)
chain: AEEKERLKELAKFAKEALKKVEELRAAIKANADDPAAVAAARDAMIALAKEAAEKDAEVGNAVMIALGDPEKGVEKLKEVTEKLEKAA
B12: d6r1_design_ppi_381_dldesign_0_cycle1_af2pred (protein)
chain: DEARAIIVSSLSEAAALDPAVAPLAMRAAALSINPATAAAAMAEAIAAMRAAGATVPEVAALADRAEAAA
B13: d6r1_design_ppi_311_dldesign_0_cycle1_af2pred (protein)
chain: MTPEEVAARAAELLAWLRAQAALDPEMAALGAAGLELVLAHSPELAARAVRQLERARRMPPADALRVGALIAQAYAAQVERARA
B14: d6r1_design_ppi_377_dldesign_0_cycle0_af2pred (protein)
chain: EEERRRAEELRRRAEEAIERIRASTPEEAARIAGELVAWLGEEARAGTPELAEEARREMARVTREAARVLA
B15: d6r1_design_ppi_833_dldesign_0_cycle0_af2pred (protein)
chain: MTPMSAAVAAAEEAIAAATAADPERGGRIAQEAFRGLAQATAIYVTQGKAAGDAAAEELRKRFEAEKAKVEAEAA
B16: d6r1_design_ppi_463_dldesign_0_cycle1_af2pred (protein)
chain: GPFEAAYAEALAEVEAEIAALKAEAEKVAAAGKKTGKTAEAAAKAEELKAKAAELEAQKESIAAQRAFRRLAAQTAAQAAAA
B17: d6r1_design_ppi_397_dldesign_0_cycle1_af2pred (protein)
chain: GEEEEEKKRKEEIKKAIKEAAEKAKEAGPAETRPEIEAAEKLALEDPKAGMNRLLAIGAREPATAPYLVEGAEKVSALLKS
B18: d6r1_design_ppi_583_dldesign_0_cycle1_af2pred (protein)
chain: MNIEELTALAEEHEAKAKALAAAGAPAIEVVSAATLAVRYYNEAAKLLAKIDPAKAKEYTAKAEAIRAAAAAYIRAQLARSAAA
B19: d6r1_design_ppi_373_dldesign_0_cycle1_af2pred (protein)
chain: EKEELIKKAKEALEKAKKAAKEAAADPELAKKAKKLAEEAKKAVEKAKKSGKEEAKKLAEKAKAAAAKAEAYALLAQGRAAA
B20: d6r1_design_ppi_759_dldesign_0_cycle1_af2pred (protein)
chain: AAETERALRNAKAYATAAEHAAKAHPESPELKKLAAEAKAYYKKAAAAYAAGKKEEALKYAQKAIEKAAEAFSLLS
B21: d6r1_design_ppi_812_dldesign_0_cycle0_af2pred (protein)
chain: SAELAERLRRISELFRKAIESGVEEAKRYVEEAAREFARLSGDEERGRELAREAKEAVELGEEGKEAVRAVAQRMLLYGAQAA
B22: d6r1_design_ppi_468_dldesign_0_cycle1_af2pred (protein)
chain: AQAALDAAIAAARAAAALAREAGDDTAAAFFESAALVLEGGPANMPLAIRLTEAGIRSARARLDPATAAKVAALGEAAIAAARAAAAA
B23: d6r1_design_ppi_829_dldesign_0_cycle0_af2pred (protein)
chain: EEAKKKAEELIAEVKAYADAAAAAAAAAGAARGAAAAALAAAAIAGIKNIAKAAEEEIKEAAEDPEKQKEIAERAKENIDKILAVALG
B24: d6r1_design_ppi_695_dldesign_0_cycle1_af2pred (protein)
chain: EAAARQAAINAAALAVAKAVVDKAFADQSPAVVAGAKTMVTMIVNLYADPAKRPQAEALAENSHPAVREAVDAGLAAAAALAAA
B25: d6r1_design_ppi_518_dldesign_0_cycle0_af2pred (protein)
chain: SAATLAQYNQLSGQASRLLMQAAQTGSVELAQQALQYAQQALQLAQQASANNAEGAKQLLEIAQATLAAVQ
B26: d6r1_design_ppi_887_dldesign_0_cycle1_af2pred (protein)
chain: AAVEEATAKAKELREKATKLALEGIRTGNQELVEKAKEKAEKAKELGESSNEEAKEYAKVALAVAEMAKAAL
B27: d6r1_design_ppi_759_dldesign_0_cycle0_af2pred (protein)
chain: MAKVEQLLNNAKAYAGAAENAARTHSENPELQKLAKEAKEYYEKAEKAYKEGKLKEAEEYAKKAIEKAAEAFSLLQ
B28: d6r1_design_ppi_617_dldesign_0_cycle1_af2pred (protein)
chain: AAAQAQQLMNEALALLFEAARKAPDPSEILRAASKAAQGHLSGSLAEEALAYIREVAEKYPEVAELINEAAELYAQAAKL
B29: d6r1_design_ppi_848_dldesign_0_cycle0_af2pred (protein)
chain: AAAETGLKILEATVQALLKNASKYSAEAVKKLSEVLKASAEAEAKAGGEKLKERAKEIKKLAEEAEKKAKEAAKAKAE
B30: d6r1_design_ppi_807_dldesign_0_cycle1_af2pred (protein)
chain: AQAKRVSLAAALALLNSAIDAAADPKSAAALAEQAADLLESTGEAAPLGKKAKEAAKLLLEDPEKGKALAKEVAKKAAELLAKT
B31: d6r1_design_ppi_484_dldesign_0_cycle1_af2pred (protein)
chain: GEEAERESKEALERVRELLRRLNELAAQRAAHPAELRATAAALVEAGKEALANPNASEEAKQLGAFGVTLGQTVLAALDAAAA
B32: d6r1_design_ppi_575_dldesign_0_cycle1_af2pred (protein)
chain: GAALAAQRAEAREVLARARAIEAQAQALAATQPAAAGIGSLARQAIELASRSLEEGLELLPSARALVEVAAGIVAAA
B33: d6r1_design_ppi_575_dldesign_0_cycle0_af2pred (protein)
chain: SAEEEAAKEEAKAVLAQAEAILEQAKALAAQQPWAAGIAALARTAIRLAKESLEKGLELLPDAKALTEAAAGIVAAA
B34: d6r1_design_ppi_617_dldesign_0_cycle0_af2pred (protein)
chain: AAARAQALLNEALALLFEAAARSRDGAPILRAASLAAQGFLTGEAAPEALAYIEAVAKEHPEVRELILEAARLFAEAAAL
B35: d6r1_design_ppi_270_dldesign_0_cycle1_af2pred (protein)
chain: EEEKREAAREITERAIEEIRAAAERAAAAGQPGAGVEAGMKIGAEAVRRVREKGTEELAEEAARRMNAALAEAIRAAMALAR
B36: d6r1_design_ppi_658_dldesign_0_cycle1_af2pred (protein)
chain: LEEELEKAKNEAKLLLAEAAATLLATDAKGQKAAQLLAAAIAYLDTDPEQALKDAKEALKLVPDSEKVKKALEATEKALELKKKI
B37: d6r1_design_ppi_801_dldesign_0_cycle0_af2pred (protein)
chain: AALAALTAEANARANAILGRAFAEALARTRAGESPAPVFAAAAAELRRLGEESNPEGRAIADSGIALLQAAA
B38: d6r1_design_ppi_821_dldesign_0_cycle1_af2pred (protein)
chain: AAAQARAEARALNERARALLAAAPVGRAAEAEALATRALGLALAHREAFSNAEMTDILRTLARAAGAARQQAA

What follows are binders tested against CD276, Q5ZPR3.
CD276, Q5ZPR3, sequence (Q5ZPR3 whole entry): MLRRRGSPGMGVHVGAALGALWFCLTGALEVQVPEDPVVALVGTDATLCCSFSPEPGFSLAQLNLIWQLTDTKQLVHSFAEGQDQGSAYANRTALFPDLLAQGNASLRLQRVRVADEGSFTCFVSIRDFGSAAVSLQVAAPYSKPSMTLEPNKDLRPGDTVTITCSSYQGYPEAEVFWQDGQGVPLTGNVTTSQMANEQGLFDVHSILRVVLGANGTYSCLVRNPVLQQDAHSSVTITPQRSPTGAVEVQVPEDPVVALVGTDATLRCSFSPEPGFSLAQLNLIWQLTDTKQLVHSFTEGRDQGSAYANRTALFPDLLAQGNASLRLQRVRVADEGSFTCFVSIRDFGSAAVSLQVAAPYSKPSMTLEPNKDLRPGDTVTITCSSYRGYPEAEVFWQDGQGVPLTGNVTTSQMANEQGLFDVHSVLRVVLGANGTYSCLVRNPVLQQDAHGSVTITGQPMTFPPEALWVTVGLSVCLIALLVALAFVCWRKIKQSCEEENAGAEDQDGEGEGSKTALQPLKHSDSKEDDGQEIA

Binding in a display sort, inactive:
B1 not found, B2 not found, B3 not found, B4 not found, B5 not found, B6 not found, B7 not found, B8 not found, B9 not found, B10 not found, B11 not found, B12 not found, B13 not found, B14 not found, B15 not found, B16 not found, B17 not found, B18 not found, B19 not found, B20 not found, B21 not found, B22 not found, B23 not found, B24 not found, B25 not found, B26 not found, B27 not found, B28 not found, B29 not found, B30 not found, B31 not found, B32 not found, B33 not found, B34 not found, B35 not found, B36 not found, B37 not found, B38 not found
